High-throughput results as filed in PubChem BioAssay.
Epigenetic derep = derepresses silenced GFP reporter in murine cells. murine LDR cells, GFP reporter derepression, 30 h. Potency, µM (series often up to 53.9 µM), for the others: at the highest dose GFP activation, actives largely listed as activators. hit rate 0.2% among 280,000; further: potency means the concentration at half of the fitted maximal effect; % of control where 0% means no effect; nearly all actives have a fitted effect of over 60% in size
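Derepression of a silenced CMV-GFP reporter in murine LDR cells is scored by enumerating GFP-positive cells with a laser-scanning microplate cytometer after 30 hours of treatment at 37 C.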
PINK1 modulator = modulators of PINK1 expression | PINK1 immunofluorescence, high-content cytometry, 24 h | Potency, µM (titrated, usually from 76.6 µM), for the others: at the highest dose activation (PINK1 increase), hits mostly activators | hit rate 0.2% among 410,000 | AID 624263; active means well fitted activation curve with a large enough effect; inconclusive means small, poorly fitted or top-dose-only effect; cell line not stated here; further: potency means the concentration at half of the fitted maximal effect; % of control where 0% means no effect; nearly all actives have a fitted effect of over 65% in size
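Cells are seeded, rested 12 hours, then given compound at five concentrations or DMSO for 24 hours. After fixation, blocking and antibody staining, PINK1 amount and mitochondrial localization are scored; CCCP serves as control.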
Vif-A3G inh = inhibitors of Vif-APOBEC3G interaction; Q9HC16; HeLa A3G-eYFP + Vif (tagged APOBEC3G with the HIV-1 protein that degrades it), YFP fluorescence, overnight; Potency, µM (titrated, usually from 46.1 µM), for inactives: at the highest dose activity, negative = active, most hits filed as inhibitors; hit rate 0.076% among 410,000; AID 602310; further: potency means the concentration at half of the fitted maximal effect; on the % scale 0 is the no-effect control and ±100 the full control effect; nearly all actives have a fitted effect of over 60% in size
Target sequence (Q9HC16 whole entry, looked up): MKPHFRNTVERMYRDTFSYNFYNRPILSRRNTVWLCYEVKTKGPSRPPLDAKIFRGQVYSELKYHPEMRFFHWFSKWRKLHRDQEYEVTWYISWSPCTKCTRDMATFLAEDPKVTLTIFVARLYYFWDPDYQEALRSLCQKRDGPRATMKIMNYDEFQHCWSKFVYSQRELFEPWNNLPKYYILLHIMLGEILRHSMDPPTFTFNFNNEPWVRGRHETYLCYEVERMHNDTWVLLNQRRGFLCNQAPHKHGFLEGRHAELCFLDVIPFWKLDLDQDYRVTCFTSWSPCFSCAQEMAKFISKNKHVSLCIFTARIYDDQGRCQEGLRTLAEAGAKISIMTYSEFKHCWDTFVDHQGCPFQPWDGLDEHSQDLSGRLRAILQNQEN
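HeLa cells stably expressing Vif and C-terminally eYFP-tagged A3G, seeded overnight at 37 deg C, then exposed to compound by pintool overnight at 37 deg C. Rise in yellow fluorescence (Ex 488/Em 500-530, Acumen) marks blocked Vif-driven A3G degradation.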
Vif-A3F inh = Vif-A3F binding inhibition. HeLa A3F-eYFP + Vif (tagged APOBEC3F with the HIV-1 protein that degrades it), YFP fluorescence increase. Potency, µM (highest dose often 46.1 µM), inactives show at the highest dose activity, negative = active. hit rate 0.2% among 390,000. AID 602313; further: potency means the concentration at half of the fitted maximal effect; % of control where 0% means no effect; nearly all actives have a fitted effect of over 65% in size
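HeLa cells stably expressing Vif plus C-terminally eYFP-tagged A3F were seeded, incubated overnight at 37 deg C, dosed with compound, incubated overnight again at 37 deg C. Yellow fluorescence (Ex 488/Em 500-530) reported blocked Vif-mediated A3F-eYFP degradation.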
C127i cell count = changes parental c127i cell counts in epigenetic modulator counter-screen; shares compounds with Epigenetic derep; mouse c127i parental cells, fluorescent cell count, 30 h; Potency, µM, for inactives: at the highest dose fluorescent cell count, actives largely listed as activators; hit rate 20% among 60
HCC4017 tox = HCC4017 cytotoxicity of epigenetic modulator hits | hit rate 30% among 45 | Potency, µM (highest dose often 46.1 µM), without a hit: at the top dose activity change, negative = cytotoxicity, usual class: cytotoxic | shares compounds with Epigenetic derep | HCC4017 NSCLC viability, CellTiter-Glo ATP luminescence, 72 h
H358 viab = epigenetic modulators: cytotoxicity in H358 lung cancer cells | shares compounds with Epigenetic derep | H358 NSCLC viability, ATP luminescence, 72 h | Potency, µM (series often up to 46.1 µM), for the others: at the top dose activity change, negative = viability loss, usual class: cytotoxic | hit rate 30% among 45 | AID 493074
* hit, by the source's call; ? = inconclusive; . = no result given. Shown are actives, neighbours in structure and some others; about 0.51% of the full set was active somewhere. Unless noted, the call rests on the fitted dose curve; in most records, active means well fitted curve in the direction sought with a large enough effect; inconclusive means small, poorly fitted or top-dose-only effect, or another doubt; inactive means no such curve, though single readings can be large; an effect the other way counts as inactive or inconclusive.

SMILES	Epigenetic derep	PINK1 modulator	Vif-A3G inh	Vif-A3F inh	C127i cell count	HCC4017 tox	H358 viab
O=c1c2ccccc2nc(COc2ccccc2)n1/N=C/c1c[nH]c2ccccc12	10µM*	?	-10%	?	5%	?	-27%
COc1cccc(-c2ccc(O)c(CNCc3cccc(OC)c3OC)c2)n1	.	1%	.	.	.	.	.
COCC(=O)Nc1cc(C(=O)N2CCN(c3ccccc3)C(=O)C2)cc2nc(-c3ccccc3)n(C)c12	.	0%	.	.	.	.	.
CSc1nsc(/C=C/Nc2ccc(Cl)cc2)c1C#N	?	17%	?	?	.	.	.
CN(C)S(=O)(=O)c1ccc2c(c1)/C(=C/c1cc3c([nH]1)CCCC3)C(=O)N2	7.9µM*	?	?	?	3.2µM*	.	.
CCCOc1cc(N(CC)CC)ccc1/C=C(/C#N)c1nc2ccc(C)cc2[nH]1	2%	16%	?	3.2µM*	2.5µM*	.	.
Cc1ccc([N+](=O)[O-])cc1S(=O)(=O)Nc1cccc(S(=O)(=O)Nc2ccccc2C(=O)O)c1	.	0%	-1%	1%	.	.	.
C(=N\Nc1nc(-c2ccccn2)nc2ccccc12)/c1ccccc1	10µM*	-1%	-15%	.	5%	0.4µM*	?
CC(=O)N[C@@H](CSC(=O)[C@]1([C@@H](O)C(C)C)NC(=O)[C@H](C)[C@@H]1O)C(=O)O	?	.	.	.	25µM*	.	.
CN(CCO)C(=O)c1cn(C2CCN(Cc3c(F)cccc3Cl)CC2)nn1	.	1%	.	.	.	.	.
CC(=O)N1CCC[C@H]1C(=O)N1CCc2c(cnc(C)c2CNC(=O)/C=C/c2cccs2)C1	.	0%	.	.	.	.	.
Oc1ccc(Br)cc1C=Nc1ccc2c3c(cccc13)CC2	3.5µM*	6%	?	-10%	2%	-11%	?
O=C1CN(c2nc(-c3ccccc3)c3cc(Cl)ccc3n2)c2ccccc2N1	?	?	0%	?	14%	-26%	?
Cc1ncc2c(c1CNC(=O)c1cncs1)CCN(C(=O)c1ccc(C(F)(F)F)cc1)C2	.	0%	.	.	.	.	.
COC(=O)c1ccc(CN2CCC3(CCC(CNC(=O)c4ccco4)O3)CC2)cc1 (stereo unspecified)	.	2%	.	.	.	.	.
CSc1nsc(/C=C/Nc2cccc(Cl)c2)c1C#N	7.1µM*	5%	?	?	10µM*	-19%	-14%
CCN(CC)CCCNC(=O)CSc1c2c(nc3cc(Cl)ccc13)CCCC2	?	5%	-13%	-4%	5%	?	28µM*
COc1nc(Nc2nc3ccccc3c(=O)[nH]2)nc2ccc(C)cc12	?	9%	-7%	1%	5%	2.8µM*	3.1µM*
S=C(Nc1ccccc1)c1ccccn1	5.6µM*	2%	?	-1%	22µM*	-27%	-17%
Cc1ccnc2ccc3ccccc3c12	.	.	4%	.	.	.	.
Cc1ccc(/C=[N+](\[O-])c2ccc(N(C)C)cc2)c2nsnc12	?	-2%	-23%	15%	18%	14µM*	28µM*
CCOc1ccc(-c2nnc(SCC(=O)NC(C)(C)C)nc2-c2ccc(OCC)c(OC)c2)cc1OC	.	2%	-5%	0%	.	.	.
CC(C)C(=O)N1CCN(c2ccc(NC(=O)c3ccc([N+](=O)[O-])o3)cc2Cl)CC1	?	2%	?	1%	?	.	.
O=C(Nc1ccc2ccccc2c1)c1ccccc1Cl	.	2%	-12%	-1%	.	.	.
CCOC(=O)/C=c1\s/c(=C\c2ccc(C#N)cc2)c(=O)n1CC(=O)NCc1ccco1	1%	3%	1%	7%	.	.	.
SMILES	Epigenetic derep	PINK1 modulator	Vif-A3G inh	Vif-A3F inh	C127i cell count	HCC4017 tox	H358 viab
CCOc1ccc(/C=C(\C#N)C(=O)Nc2cccnc2)cc1	0%	0%	0%	-1%	.	.	.
Cc1ccc(-n2c(C)nc3ncnc(-c4ccccc4)c32)cc1	4%	-1%	0%	-12%	.	.	.
CCCC(=O)N1CCN(c2ccc(NC(=O)c3ccc([N+](=O)[O-])o3)cc2Cl)CC1	?	0%	?	0%	4%	1.8µM*	2.5µM*
O=C1C=C(Nc2ccc(Cl)cc2)C(=O)N1c1ccc(Cl)cc1	10µM*	35µM*	-15%	?	?	-3%	14%
O=C(O)CCCCCN1C(=O)/C(=C\c2ccc(-c3ccc(Cl)cc3)o2)SC1=S	3.5µM*	3%	-6%	?	7.9µM*	.	.
COC(=O)C1CCN(Cc2ccc3c(c2)CN(C(=O)C(C)N2CCOCC2)CCO3)CC1 (stereo unspecified)	.	1%	.	.	.	.	.
Cc1ccc2c(CC(=O)N3CCOc4ccc(CN5C[C@@H](C)O[C@@H](C)C5)cc4C3)cc(=O)oc2c1	.	0%	.	.	.	.	.
N#Cc1sc2nc(-c3ccccc3)cc(C(F)(F)F)c2c1N	?	11µM*	-13%	?	16µM*	.	.
CC1(C)CC(C(=O)N2CCOc3ccc(CN4CCN(Cc5ccccn5)CC4)cc3C2)CCO1 (stereo unspecified)	.	0%	.	.	.	.	.
CCc1nnc(NC(=O)c2cccc(C(=O)Nc3nnc(CC)s3)n2)s1	2.5µM*	-2%	-2%	-12%	6%	0.5µM*	0.56µM*
COc1ccc(OC)c(Nc2nc3nonc3nc2N2CCCC(C)C2)c1 (stereo unspecified)	?	?	-5%	-9%	14µM*	.	.
O=C(NCCO)c1cn(C2CCN(Cc3c(F)cccc3Cl)CC2)nn1	.	1%	.	.	.	.	.
